The results in this text go back to PubChem BioAssay (Tox21).

Where “and” joins values, the source holds several entries; their conditions need not be identical. Equal entries are not always repeated. Unmarked numbers belong to inactive results. Results filed as inconclusive are left out. Calls of active or inactive are those of the source. Unless noted, calls come from the whole dose curve; as a rule, active = well fitted curve in the direction sought with a large enough effect in the repeat runs; inconclusive = weak or mixed curves; inactive = no such curve, though single readings can be large; an effect the other way counts as inactive or inconclusive.

A short description of experiment [1]: qHTS assay to identify small molecule antagonists of the glucocorticoid receptor (GR) signaling pathway - cell viability counter screen (AID 720693). Note: nearly all actives have a fitted effect of over 55% in size. Note: potency is the fitted concentration of half-maximal effect. Background: qHTS replaces the single test concentration by a dilution series.
A short description of experiment [2]: qHTS assay for identifying genotoxic compounds that show differential cytotoxicity against isogenic chicken DT40 cell lines with known DNA damage response pathways - wild type cell line (AID 743012). Note: nearly all actives have a fitted effect of over 60% in size. Note: potency is the fitted concentration of half-maximal effect. The gist of the method:
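Cells (DT40 wild type, 300/well) are treated with DMSO-dissolved compounds after a ~0.5 h pre-incubation and kept 40 h at 37 C/5% CO2. Viability is then measured by CellTiter-Glo luminescence following 30 min at room temperature.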

Experiment [3] is described as follows: qHTS assay for identifying genotoxic compounds that show differential cytotoxicity against isogenic chicken DT40 cell lines with known DNA damage response pathways - Rev3 mutant cell line (AID 743014). Note: nearly all actives have a fitted effect of over 55% in size. Note: potency is the fitted concentration of half-maximal effect.
Experiment [4] is described as follows: qHTS assay for identifying genotoxic compounds that show differential cytotoxicity against isogenic chicken DT40 cell lines with known DNA damage response pathways - Rad54/Ku70 mutant cell line (AID 743015). Note: nearly all actives have a fitted effect of over 60% in size. Note: potency is the fitted concentration of half-maximal effect.
Experiment [5] can be described thus: qHTS assay to identify small molecule antagonists of the androgen receptor (AR) signaling pathway - cell viability counter screen (AID 743033; note: nearly all actives have a fitted effect of over 45% in size; note: potency is the fitted concentration of half-maximal effect).
Experiment [6] can be described thus: qHTS assay to identify small molecule antagonists of the androgen receptor (AR) signaling pathway using the MDA cell line - cell viability counter screen (AID 743041; note: nearly all actives have a fitted effect of over 45% in size; note: potency is the fitted concentration of half-maximal effect). The gist of the method:
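Same-well cytotoxicity was assessed by CellTiter-Fluor in MDA-kb2 AR-luc cells after 16 h of compound treatment under R1881 agonism.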

Experiment [7] has as its target Androgen receptor (Homo sapiens) (UniProt P10275). Put plainly: qHTS assay to identify small molecule antagonists of the androgen receptor (AR) signaling pathway (AID 743035; active = well fitted inhibition curve with a large enough effect in the signal ratio in the repeat runs, not every such curve was filed as active; the % refers to the signal ratio). In short, it runs like this:
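Antagonism is scored as loss of R1881-driven beta-lactamase reporter expression in HEK293 cells carrying the reporter under a UAS element, after 16 h co-treatment at 37C and a 2 h room-temperature FRET substrate read.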

Experiment [8] shares this target. Briefly: qHTS assay to identify small molecule agonists of the androgen receptor (AR) signaling pathway (AID 743036; active = well fitted activation curve with a large enough effect in the signal ratio in the repeat runs, with a control signal flat, not every such curve was filed as active; the % refers to the signal ratio). In short, it runs like this:
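Agonist activity was scored by beta-lactamase reporter fluorescence in stably transfected HEK293 cells exposed to compounds for 16 h at 37C and 5% CO2. Substrate loading took 2 h at room temperature.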

For experiment [9] the target is unchanged. Put plainly: qHTS assay to identify small molecule agonists of the androgen receptor (AR) signaling pathway using the MDA cell line (AID 743040; note: nearly all actives have a fitted effect of over 20% in size; note: potency is the fitted concentration of half-maximal effect). In short, it runs like this: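 Human breast carcinoma MDA-kb2 reporter cells (MMTV-luc, AR/GR elements) were treated for 16 h at 37C in 0% CO2 following a 5 h settling period. Signal was quantified by ONE-Glo luminescence.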

Experiment [10] shares this target. Put plainly: qHTS assay to identify small molecule antagonists of the androgen receptor (AR) signaling pathway using the MDA cell line (AID 743042; note: nearly all actives have a fitted effect of over 55% in size). In short, it runs like this:
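MDA-kb2 breast carcinoma cells carrying MMTV-luciferase (AR/GR responsive) were co-treated with compounds and the agonist R1881 for 16 h at 37C. Inhibition read as ONE-Glo luminescence; CellTiter-Fluor fluorescence measured in parallel for cytotoxicity.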

Chain of Androgen receptor (Homo sapiens) (P10275 whole entry, looked up): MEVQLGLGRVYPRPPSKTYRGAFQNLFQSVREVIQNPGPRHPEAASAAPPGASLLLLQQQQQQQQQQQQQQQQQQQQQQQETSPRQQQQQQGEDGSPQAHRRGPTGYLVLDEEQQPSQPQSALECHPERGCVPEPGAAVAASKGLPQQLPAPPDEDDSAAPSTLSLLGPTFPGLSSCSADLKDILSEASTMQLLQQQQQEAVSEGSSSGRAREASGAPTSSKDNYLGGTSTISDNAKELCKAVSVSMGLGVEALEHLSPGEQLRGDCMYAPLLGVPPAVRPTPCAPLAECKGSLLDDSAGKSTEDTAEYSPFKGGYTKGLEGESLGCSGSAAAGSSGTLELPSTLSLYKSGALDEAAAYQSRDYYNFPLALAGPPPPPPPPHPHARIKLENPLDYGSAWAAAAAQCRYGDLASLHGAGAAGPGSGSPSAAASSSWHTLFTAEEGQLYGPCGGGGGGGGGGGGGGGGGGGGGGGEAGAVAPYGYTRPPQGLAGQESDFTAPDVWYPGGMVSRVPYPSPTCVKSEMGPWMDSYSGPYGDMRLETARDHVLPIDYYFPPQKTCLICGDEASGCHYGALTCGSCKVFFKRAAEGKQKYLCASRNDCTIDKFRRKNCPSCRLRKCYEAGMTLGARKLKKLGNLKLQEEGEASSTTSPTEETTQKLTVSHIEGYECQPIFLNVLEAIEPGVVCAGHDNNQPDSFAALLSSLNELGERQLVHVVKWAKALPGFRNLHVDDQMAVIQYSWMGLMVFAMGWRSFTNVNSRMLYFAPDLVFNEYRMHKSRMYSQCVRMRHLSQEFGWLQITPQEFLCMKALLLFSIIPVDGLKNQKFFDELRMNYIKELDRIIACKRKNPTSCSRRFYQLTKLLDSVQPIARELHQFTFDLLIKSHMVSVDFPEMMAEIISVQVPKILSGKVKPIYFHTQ

With `CC[N+]1(CC)CCC(=C(c2ccccc2)c2ccccc2)C1C` (stereo not given), the Potency entry in [1] is “inactive”. The Potency is 8.41 µM (active) in [2], 16.8 µM (active) in [3] and 13.3 µM (active) in experiment [4].

For `C=CCOC(=O)CCC1CCCCC1`, the Potency result in experiment [1], in experiment [2], in [3], in [4], in experiment [5] and in [6] was “inactive” throughout.

For `C[C@H](CCC(=O)O)[C@H]1CC[C@H]2[C@@H]3CC[C@@H]4C[C@H](O)CC[C@]4(C)[C@H]3C[C@H](O)[C@]12C`, the Potency entry in experiment [1], in [2], in experiment [3], in experiment [4], in experiment [5] and in experiment [6] was “inactive” in each case.

In the case of `CC/C=C\CCOC(=O)CC`, the Potency result in experiment [1], in experiment [2], in experiment [3], in experiment [4], in experiment [5] and in [6] was “inactive” in each case.

On to `C=CC(=O)OCCOCCOCCOCCOC(=O)C=C`, for which the Potency in [1] is 49.2 µM (active) and 48.5 µM (active); in [2], 13.8 µM (active) and 12.1 µM (active); in experiment [3], 8.68 µM (active) and 6.06 µM (active); in experiment [4], 12.3 µM (active) and 9.6 µM (active); in [5], 24.7 µM (active); in experiment [6], 30.4 µM (active).

For `COc1ccc(C(=O)Nc2nc3ccccc3c(NCc3ccccc3)c2C#N)cc1`, the Potency result in [1], in [5] and in experiment [6] was “inactive” throughout. Besides, the results for the Potency in [2], in experiment [3] and in [4] were 27.3 µM (active), 38.6 µM (active) and 15.4 µM (active), respectively.

In the case of `O=CC1CC=CCC1` (stereo not given), the Potency result in experiment [1], in experiment [2], in [3], in experiment [4], in experiment [5] and in [7] was “inactive” throughout. In addition, the Potency result in experiment [8], in experiment [9], in experiment [6] and in experiment [10] was “inactive” each time.

Take `CC(=O)[O][Al][O]C(C)=O`: the Potency entry in experiment [1], in experiment [2], in [3], in [4], in [5] and in [6] was “inactive” each time.

Take `O=C(Cl)c1cc(C(=O)Cl)cc(C(=O)Cl)c1`: the Potency result in [1], in experiment [5] and in experiment [6] was “inactive” in each case. The Potency was 19.3 µM (active) in experiment [2], 27.3 µM (active) in experiment [3] and 19.3 µM (active) in [4].

On to `O=C1[C@H]2CCCC[C@H]2C(=O)N1CCCCN1CCN(c2nsc3ccccc23)CC1`, for which the Potency result in experiment [1] is “inactive”. In addition, the results for the Potency in experiment [2], in experiment [3] and in [4] were 6.68 µM (active), 5.96 µM (active) and 5.96 µM (active), respectively.

Take `C/C(=C(\CCOP(=O)(O)O)SC(=O)c1ccccc1)N(C=O)Cc1cnc(C)nc1N`: the Potency entry in experiment [1], in [2], in experiment [3], in experiment [4], in experiment [5] and in [7] was “inactive” in each case. The Potency entry in [6] and in experiment [10] was “inactive” in each case. Besides, in [9], the Potency is 12.7 µM (active).

For the compound `CNCCCN1c2ccccc2CCc2ccccc21`, the Potency result in [1], in experiment [5], in [8], in experiment [9], in experiment [6] and in [10] was “inactive” each time. The figures for the Potency in [2], in [3] and in experiment [4] were 4.52 µM (active), 16 µM (active) and 11.4 µM (active), respectively.

Turning to `Brc1c2ccccc2cc2ccccc12`, the Potency entry in [1], in experiment [2], in experiment [3], in experiment [4], in experiment [5] and in [6] was “inactive” each time.

As for `O=C1CCCCCCCCCCCC(=O)OCCO1`, the Potency entry in [1], in [5], in [9], in [6] and in experiment [10] was “inactive” throughout. Moreover, the results for the Potency in experiment [2], in [3] and in experiment [4] were 54.5 µM (active), 27.3 µM (active) and 27.3 µM (active), respectively.

`CC(C)OC(=O)C(C)N(C(=O)c1ccccc1)c1ccc(F)c(Cl)c1` (stereo not given): the Potency entry in experiment [1] and in [5] was “inactive” throughout. In addition, the Potency in experiment [2] is 6.11 µM (active); in experiment [3], 6.86 µM (active); in experiment [4] it was 13.7 µM (active).

Take `CCC(C)(C)CC`: the Potency entry in experiment [1] is “inactive”.

`C[C@@H](c1ncncc1F)C(O)(Cn1cncn1)c1ccc(F)cc1F` (stereo not given in full): the Potency entry in experiment [1], in experiment [2], in experiment [3], in [4], in experiment [5] and in experiment [7] was “inactive” in each case. For the same compound, the Potency entry in experiment [9], in [6] and in [10] was “inactive” each time.

With `C=CC(=O)OCCOCCOC(=O)C=C`, in [1], the Potency result is “inactive”. Besides, the Potency in experiment [2] is 9.73 µM (active); in experiment [3], 6.14 µM (active); in [4] it was 9.73 µM (active); in experiment [5] it was 39.1 µM (active).

With `COc1ccc(C)cc1[N+](=O)[O-]`, the Potency entry in experiment [1], in [2], in experiment [3], in experiment [4], in experiment [5] and in experiment [6] was “inactive” throughout.

For `Cc1oc2c(NC(=O)c3c(Cl)cccc3Cl)cccc2c1C(C)(C)O`, the Potency entry in experiment [1] and in experiment [5] was “inactive” in each case. The figures for the Potency in experiment [2], in [3] and in experiment [4] were 43.3 µM (active), 27.3 µM (active) and 48.6 µM (active), respectively.

As for `CC[N+](C)(CC)CCOC(=O)C(O)(c1ccccc1)C1CCCCC1` (stereo not given), the Potency entry in experiment [1], in experiment [2], in experiment [3], in [4] and in experiment [5] was “inactive” each time.

As to `C[N+]1(CC2COC(c3ccccc3)(C3CCCCC3)O2)CCCCC1` (stereo not given), the Potency result in experiment [1] and in [5] was “inactive” each time. The Potency in [2] was 2.66 µM (active); in experiment [3] it was 3.76 µM (active); in experiment [4], 5.31 µM (active).

Take `NC(=O)C(c1ccccc1)(c1ccccc1)[C@@H]1CCN(CCc2ccc3c(c2)CCO3)C1`: the Potency entry in experiment [1] and in experiment [5] was “inactive” in each case. For the same compound, the Potency in experiment [2] was 11.9 µM (active); in [3] it was 18.8 µM (active); in experiment [4], 23.7 µM (active).

With `CCOC(=O)NCCOc1ccc(Oc2ccccc2)cc1`, the Potency result in experiment [1] was “inactive”. The Potency in [2] is 61.1 µM (active); in [3], 68.6 µM (active); in [4], 61.1 µM (active).

On to `Cc1c(N)cccc1[N+](=O)[O-]`, for which the Potency entry in [1], in [2], in experiment [3], in experiment [4], in experiment [5] and in experiment [6] was “inactive” each time.

For the compound `Nc1cc(C(=O)O)c(O)c(S(=O)(=O)O)c1`, the Potency result in [1], in experiment [2], in experiment [3], in [4], in experiment [5] and in [6] was “inactive” throughout.

In the case of `COc1cc2c(cc1OC)C(C(C(=O)N(CCc1ccc(OC)c(OC)c1OC)CCc1ccc(OC)c(OC)c1OC)c1ccccc1)=NCC2` (stereo not given), the Potency result in [1], in experiment [5] and in experiment [6] was “inactive” throughout. For the same compound, the values for the Potency in [2], in experiment [3] and in [4] were 6.68 µM (active), 10.6 µM (active) and 11.9 µM (active), respectively.
